GRIN3A LBD mod: NR3A (human) ligand-binding domain modulation | NR3A LBD differential scanning fluorimetry, Tm shift; 0% = protein alone, 100% = glycine-bound protein | hit rate 2.5% among 340,000 | Tm shift relative to glycine control, % at 25 µM | AID 1259313;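 active means melting temperature shift of at least 10% of the positive control shift, at one fixed dose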
dFosB activator: enhances mouse delta FosB homodimer DNA binding. purified delta FosB, TAMRA-CDK5 oligo fluorescence polarization; percent of positive-control signal above neutral wells. hit rate 0.99% among 340,000. AID 493131. activation, % at 25 µM. P13346;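 active means mean activation above about 17%, with every replicate also reaching it, limit read from the data, passing the limit was not always enough; inconclusive means only one of the two conditions met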
Target sequence (P13346 whole entry, looked up): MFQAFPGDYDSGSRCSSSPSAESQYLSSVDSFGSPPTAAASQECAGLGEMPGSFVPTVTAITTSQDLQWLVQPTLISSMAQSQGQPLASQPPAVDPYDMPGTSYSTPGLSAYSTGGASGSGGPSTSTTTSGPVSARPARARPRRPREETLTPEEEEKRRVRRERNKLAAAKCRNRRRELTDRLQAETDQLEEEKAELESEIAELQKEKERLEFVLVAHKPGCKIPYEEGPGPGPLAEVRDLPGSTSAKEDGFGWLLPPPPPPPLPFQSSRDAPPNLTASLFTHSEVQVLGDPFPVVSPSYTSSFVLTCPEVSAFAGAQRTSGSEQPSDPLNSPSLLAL
ZTA DNA inh: ZTA (EBV) inhibition in EBNA-1 counter-screen | P03206 | ZTA-DNA binding, fluorescence polarization | inhibition, % at 11 µM | hit rate 0.15% among 320,000 | AID 2234; in the data active means inhibition above about 33%
Target sequence (P03206 whole entry, looked up): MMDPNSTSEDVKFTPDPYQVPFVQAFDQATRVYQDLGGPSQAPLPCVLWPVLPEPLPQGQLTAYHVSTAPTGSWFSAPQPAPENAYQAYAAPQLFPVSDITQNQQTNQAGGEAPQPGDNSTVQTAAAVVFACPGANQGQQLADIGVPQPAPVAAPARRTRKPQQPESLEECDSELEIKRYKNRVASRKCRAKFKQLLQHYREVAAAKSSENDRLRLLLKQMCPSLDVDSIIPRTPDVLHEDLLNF
TPT1 inh: C. albicans TPT1 enzyme inhibition; recombinant caTPT1, FP RNA substrate dephosphorylation; inhibition, % at 5 µM; hit rate 0.81% among 300,000;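 active means inhibition above the mean of all tested compounds plus 3 SD, set per screening campaign, cut at about 24% in these data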
Rpn11 inh: blocks the human proteasome subunit Rpn11; O00487; human 26S proteasome, Ub4-pepOG fluorescence polarization; 20S core pre-blocked with epoxomicin; inhibition, % at 20 µM; hit rate 0.59% among 360,000;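 active means inhibition at 20 µM, scaled to each plate's controls, above about 33%, limit read from the data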
EBNA-1 inh: blocks EBNA-1 binding to DNA; inhibition, % at 14.8 µM; hit rate 0.34% among 300,000; AID 1950; EBNA-1 DNA binding, fluorescence polarization; in the data active means inhibition above about 28%
Each line names hits and unclear results; the compound was inactive in the other large screens. The list is not random: actives were taken first. Their share in the collection is about 4.5%.

O=C(COC(=O)C1(c2ccc(F)cc2)CCCC1)NCc1ccc2c(c1)OCO2	GRIN3A LBD mod 16
CN(CCc1ccccc1)C(=O)c1ccc(NC(=O)Cc2ccc(NC(=O)C3CCCN(C(=O)C4CCC4)C3)cc2)cc1 (stereo unspecified)	none (no result: ZTA DNA inh, TPT1 inh, EBNA-1 inh)
O=C(Nc1cccc(Cl)c1)C1C2CCC3C(CCC21)C3(Cl)Cl (stereo unspecified)	GRIN3A LBD mod 14
O=C(Nc1cccc(NC(=O)c2ccc(-c3ccc(Br)cc3)o2)c1)c1ccccc1	none
Oc1ccc(/C=N/Nc2cccc(Cl)n2)c(O)c1	GRIN3A LBD mod 27
CCOc1ccc(NC(=O)NC(=O)N(C(C)C)S(C)(=O)=O)cc1	GRIN3A LBD mod 18
COc1ccc(-c2nn(-c3ccccc3)cc2/C=N/n2cnnc2)cc1OC	none
Clc1cc2c(nn1)Nc1ccccc1S2	none
O=C(CSCc1c(F)cccc1Cl)NCc1cccnc1	GRIN3A LBD mod 12
O=C(Nc1cccc(Cl)c1)c1cccnn1	none (no result: GRIN3A LBD mod)
CC(=O)c1ccc(NC(=S)Nc2ccc3cn[nH]c3c2)cc1	GRIN3A LBD mod 10
COc1cc(CN2CCC(C(=O)NC(c3ccc(-c4ccccc4)cc3)c3cnccn3)CC2)cc(OC)c1 (stereo unspecified)	none (no result: GRIN3A LBD mod, dFosB activator, ZTA DNA inh, TPT1 inh, EBNA-1 inh)
CC(=O)NC1(C(F)(F)F)NC(=O)N(c2ccc(F)cc2)C1=O (stereo unspecified)	none
Cc1cccc(/C=N/NC(=O)c2ccc(NC(=O)c3ccc(F)cc3)cc2)n1	none
O=C(CSc1ccc2nnc(-c3ccccn3)n2n1)Nc1cccc(F)c1	none
CN(C)Cc1c(C(=O)N/N=C/c2cccc(OCc3c(F)cccc3Cl)c2)nnn1-c1nonc1N	GRIN3A LBD mod 23.6
Cc1ccc(NC(=S)N/N=C/c2c(C)[nH]c3ccccc23)cc1	GRIN3A LBD mod 22
Cc1ccc(NC(=O)CN(c2ccccc2)S(=O)(=O)N(C)C)cc1	none
Cc1cc([N+](=O)[O-])ccc1-c1ccc(/C=N/NC(=O)c2ccc(Br)o2)o1	GRIN3A LBD mod 27
O=C(Nc1nc(-c2ccccn2)cs1)c1ccco1	none
CCc1ccccc1NC(=O)CN1CCN(C(=O)CN2C(=O)NC3(CCCC3)C2=O)CC1	none (no result: TPT1 inh, EBNA-1 inh)
O=C(CSc1ncc(-c2ccc(F)cc2)[nH]1)Nc1cccc(O)c1	GRIN3A LBD mod 16.4
CCCCNC(=O)c1onc(CSc2ccc(F)cc2)c1C(=O)O	none
CCn1c(C)nnc1SCC(=O)Nc1ccc(Cl)cc1	none (no result: ZTA DNA inh, TPT1 inh, EBNA-1 inh)
O=C(NCc1ccccc1)C(=O)NCC1OCCN1C(=O)c1cccs1 (stereo unspecified)	none
O=C(Nc1ccc(Cl)cc1)N1CCN(c2ccc3nnc(-c4ccc(F)cc4)n3n2)CC1	GRIN3A LBD mod 27.2
Cc1ccc2nc(N/N=C/c3ccccc3F)nc(-c3ccccc3)c2c1	GRIN3A LBD mod 13
CCN1CCN(Cc2ccc(NC(=O)c3cc(NC(=O)C4=NN(c5ccccc5)C(=O)C4)cc(OC)c3)cc2C(F)(F)F)CC1	dFosB activator 60
CCOc1ccc(NC(=O)Nc2ccc3nccnc3c2)cc1	GRIN3A LBD mod 24
COc1ccc(CN(C)CCCn2ccc(NC(=O)OCc3ccccc3)nc2=O)cc1OC	none (no result: GRIN3A LBD mod, dFosB activator, ZTA DNA inh, TPT1 inh, EBNA-1 inh)
C=C(C)COc1ccc(-c2n[nH]c(C)c2-c2ccc(OC)cc2)c(O)c1	GRIN3A LBD mod 12
CCOc1ccc(C(=O)/C=C/c2cn(CN3CCN(C)CC3)c3ccccc23)cc1	GRIN3A LBD mod 32
O=C(Nc1ccc([N+](=O)[O-])cc1)Nc1ccc2c(c1)OCCO2	GRIN3A LBD mod 21
CN(C(=O)c1cccc(NC(=O)Cc2ccc(NC(=O)C3CCCN(S(=O)(=O)c4cccc([N+](=O)[O-])c4)C3)cc2)c1)C1CCC1 (stereo unspecified)	GRIN3A LBD mod 11.4 (no result: ZTA DNA inh, TPT1 inh, EBNA-1 inh)
CCOc1ccc(Br)cc1C(=O)N/N=C/c1ccccn1	none
CC(=O)Nc1c(Cl)c(Cl)c2c(c1Cl)C(=O)c1cc(Cl)ccc1-2	none (no result: ZTA DNA inh, TPT1 inh, EBNA-1 inh)
NNC(=O)c1cc2c(ccc3ccccc32)o1	none
Cc1ccccc1NS(=O)(=O)c1ccc(NC(=O)CSCc2ccc(Br)cc2)cc1	GRIN3A LBD mod 22.2
COc1ccc(-c2n[nH]c(C)c2-c2cscn2)c(O)c1	none
O=C(Nc1cccc(C(=O)N2CCOCC2)c1)c1cccnc1	GRIN3A LBD mod 11
CCN1CCN(Cc2ccc(NC(=O)c3ccc(C)c(NC(=O)C4=NN(c5ccccc5)C(=O)C4)c3)cc2C(F)(F)F)CC1	dFosB activator 66
Cc1ccccc1OCCC(=O)Nc1cccc(S(=O)(=O)Nc2ccccc2Cl)c1	GRIN3A LBD mod 15
Cc1ccccc1NC(=O)COC(=O)CCC(=O)c1cccs1	none (no result: ZTA DNA inh, TPT1 inh, EBNA-1 inh)
O=C(c1ccc([N+](=O)[O-])cc1[N+](=O)[O-])n1cnc2ccccc21	none
Cc1ccc(NC(=O)CN(C)CC(=O)Nc2ccc(N3CCOCC3)cc2)c([N+](=O)[O-])c1	none
CN(C)c1ccc(/C=C2\C(=N)N3N=C(CC(=O)N4CCCC4)SC3=NC2=O)cc1Br	none
CCN(CC)c1ccc(C(=O)OCc2c(C)noc2C)cc1	none
COc1cc(NCCCn2ccc(NC(=O)OCc3ccccc3)nc2=O)cc(OC)c1OC	GRIN3A LBD mod 17 (no result: ZTA DNA inh, TPT1 inh, EBNA-1 inh)
O=C(Cc1cccc(NC(=O)C2CCN(S(=O)(=O)c3cccc([N+](=O)[O-])c3)CC2)c1)Nc1cccc(C(=O)N2CCCCC2)c1	GRIN3A LBD mod 11.4 (no result: ZTA DNA inh, TPT1 inh, EBNA-1 inh)
Cc1cccc(C(=O)Nc2nc(C)c(C(=O)Nc3ccc4c(c3)CCC4)s2)c1	GRIN3A LBD mod 28, dFosB activator inconclusive
COc1ccc2nc(NC(=O)CSc3ccccc3)sc2c1	GRIN3A LBD mod 30.8
O=C(O)c1ccccc1NS(=O)(=O)c1ccc(NN=Cc2cccc(Cl)c2)c([N+](=O)[O-])c1	GRIN3A LBD mod 31.9 (no result: ZTA DNA inh, TPT1 inh, EBNA-1 inh)
COc1ccc(CCNc2ccc(C(CC(N)=O)NC(=O)c3cc(OC)ccc3OC)cc2[N+](=O)[O-])cc1 (stereo unspecified)	GRIN3A LBD mod 42
COc1cc(NC(=S)NCCC(c2ccccc2)c2ccccc2)c(OC)cc1Cl	GRIN3A LBD mod 24
O=C(c1ccco1)N1CCN(Cc2nnc(-c3ccccc3)o2)CC1	GRIN3A LBD mod 12
CCOc1ccc(Br)cc1C(=O)N/N=C/c1c[nH]c2ccccc12	GRIN3A LBD mod 10
CC1CCCCC1NC(=O)Cn1cnc2sccc2c1=O (stereo unspecified)	none (no result: ZTA DNA inh, TPT1 inh, EBNA-1 inh)
CN(C)C(=O)CCc1ccc2c3c([nH]c2c1)[C@]1(C)[C@@H](C(=O)N2CCOCC2)C[C@H](CC(=O)NCCC2=CCCCC2)C(=O)N1CC3	none (no result: ZTA DNA inh, TPT1 inh, EBNA-1 inh)
CN(C(=O)c1nn(C)c2c1CSc1ccccc1-2)c1ccccc1Cl	none
Cc1nc(NC(=O)c2ccco2)sc1C(=O)Nc1ccc(Br)cc1	GRIN3A LBD mod 15
Cc1[nH]c2ccccc2c1/C=N/NC(=S)NCc1ccccc1	GRIN3A LBD mod 23
C=C(CN(C)C)C(=O)c1ccc(C)cc1C	GRIN3A LBD mod 14 (no result: ZTA DNA inh, TPT1 inh, EBNA-1 inh)
COc1ccc(C(=O)NCCc2c[nH]c3ccc(OC)cc23)cc1	none
Cc1noc(C)c1C(=O)Nc1nc(-c2ccccc2Cl)cs1	none
CN(C)S(=O)(=O)c1cccc(-c2nn(-c3ccccc3)cc2/C=C(\C#N)c2nc3ccccc3[nH]2)c1	none
